Laboratory results as given in PubChem BioAssay (NCI).
The panel holds about 83,000 compounds, 20% with a hit somewhere; the sample as a whole holds those more often.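 Negative percent growth values reflect cell death: -40 means 40% of the cells present at the start died, and -100 means all died.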 A number with no mark means an inactive call. Active and inactive are the calls of the source.

These molecules were tested on NCI-H522 lung (assay: NCI-60 one-dose screen, 48 h (100 = growth as untreated, 0 = no growth, -100 = all killed)). Conditions: 10 µM unless noted.
Procedure: Growth inhibition of the NCI-H522 human Non-Small Cell Lung tumor cell line is measured as a screen for anti-cancer activity. Cells are grown in 96 well plates and exposed to the test compound for 48 hours. Compounds are tested at a single concentration, which is 10^-5 M for most compounds. The reported endpoint is percent growth (GI% or GIPRCNT), where numbers from 0 - 100% represent growth inhibition, and numbers from -100% - 0 represent cell death. For example, a value of 40 represents 60% growth inhibition. A value of 0 means no net growth occurred over the course of the experiment. A value of -40 indicates 40% of cells at the beginning of the experiment died by the end of the experiment. A value of -100 means all cells are dead at the end of the experiment.
NCI-60 Human Tumor Cell Lines Screen was performed using the standard one-dose NCI protocol, which is described in more detail at https://dtp.cancer.gov/discovery_development/nci-60/default.htm.
Compounds with GIPRCNT values below 10 were considered active. Activity score was based on GIPRCNT using the following formula: […]
Score is 0 for GIPRCNT values of 100 or above, 50 for GIPRCNT values of 0, and 100 for GIPRCNT values of -100.
`CC1(C)CC(=O)c2c(ccc(C(=O)C[C@H](N)CO)c2N)O1` was tested, and the growth was 46.2%.
`O=c1ccn(C2OC(F)(CO)C(O)C2F)c(=O)[nH]1` (stereo not given) was tested, and the growth was 75%.
For `COc1ccc(C2=NC(=O)NC2c2ccc(OC)cc2)cc1` (stereo not given), the growth was 54%.
Work on `COc1ccccc1NC(=O)Nc1ccc(-c2nc3ccccc3o2)cc1` yielded a growth of 112%.
With `C#C[C@]1(O)CC[C@H]2[C@@H]3CC=C4c5sc(N=C(N)N)nc5CC[C@]4(C)[C@H]3CC[C@@]21C` the growth was -24.1% (active).
Work on `Cc1c(C)c2c(c(C)c1NC(=O)/C=C\C(=O)O)CCC(C)(CCCC(C)CCCC(C)CCCC(C)C)O2` (stereo not given) yielded a growth of 66.7%.
For `CCCCCCCCN(CCCCCCCC)C(=N)c1ccnc2ccccc12`, the growth was -74.7% (active).
Work on `C=C(C)C1CCC(=C)C2CCC3(C)OC12/C=C(/COC(C)=O)CCC3O` (stereo not given) yielded a growth of 93.3%.
`Cc1cc2c(F)c(Oc3ncnc(Nc4ccc(N5C[C@@H](C)N[C@@H](C)C5)cc4)c3C#N)cc(F)c2[nH]1` was tested, and the growth was -21.8% (active).
With `COc1ccc(-c2cn(-c3cccc(C(=O)/C=C/c4cc(OC)c(OC)c(OC)c4)c3)c(=O)[nH]2)cc1` the growth was -38.7% (active).
`CN(C)S(=O)(=O)n1cnc([C@@H]2[C@@H]3C(=O)OC[C@@H]3C[C@]23N=CN(Cc2ccccc2)C3=O)c1` showed a growth of 102%.
`COC(=O)[C@]12CC[C@@H](C)[C@H](C)[C@@H]1C1=CC[C@@H]3[C@@]4(C)C(C=O)=C[C@@](C)(CO)C4=CC[C@@]3(C)[C@]1(C)CC2` gave a growth of 28.1%.
For `CCCCNC(=O)NS(=O)(=O)c1ccc(N2N=C(c3ccc(C)cc3C)CC2c2ccc(N(C)C)cc2)cc1` (stereo not given), the growth was 50%.
`Cc1c2c(cn1Cc1ccccc1)CCc1cn[nH]c1-2` gave a growth of 97.5%.
For `O=C(CCc1nc(-c2cccc(Cl)c2)no1)Nc1ccccn1`, the growth was 84.5%.
`Cc1ccc(O)c(C(=O)c2ccccc2Cl)c1` showed a growth of 102%.
In the case of `CCCCNCC(=O)Nc1ccc(C(=O)OCC)cc1`, the growth is reported as 69.1%.
Molecule `Cc1cc(N(CCCNc2ccnc3cc(Cl)ccc23)Cc2ccccn2)nc(N2CCOCC2)n1` has a growth of 74.7%.
`O=C1c2ccccc2C2(c3ccc(O)cc3)c3ccccc3Oc3cccc1c32` (stereo not given) gave a growth of 48.6%.
With `C=C1c2c(C)nn(-c3ccc(NC(C)=O)cc3)c2N(C)C23CC1C1(C)c4c(C)nn(-c5ccc(NC(C)=O)cc5)c4N(C)C(C)(CC12)C3` (stereo not given) the growth was 42.9%.
With `CCOC(=O)C1=C(C)NC(SCc2nnc(-c3ccc(Cl)cc3)o2)=NC1c1ccc(Cl)cc1Cl` (stereo not given) the growth was 50.2%.
Molecule `CCc1cc(Cc2cc(CC)cc(C(C)(C)C)c2O)c(O)c(C(C)(C)C)c1` has a growth of 22.2%.
Molecule `O=C1C2=C(CCN(Cc3ccccc3)C2)N2CCN=C2N1Cc1ccc(C(F)(F)F)cc1` has a growth of 19.9%.
For `CC(C)c1ccc(NC(=O)Cc2ccc(Nc3ncnc4cc(-c5cnn(CCN(C)C)c5)ccc34)cc2)cc1`, the growth was -45.3% [30 µM] (active).
`Cc1cc(NS(=O)(=O)c2ccccc2)c(OS(=O)(=O)c2ccccc2)cc1C` showed a growth of 97.4%.
`CC(C)(C)OC(=O)N1Cc2cc3ccccc3nc2C1CO` (stereo not given) gave a growth of 110%.
Work on `NC(N)=N/N=C(/c1ccccc1)c1ccc(N)cc1` yielded a growth of 88.5%.
Work on `CCCCOc1nc2ccc(Cl)cc2cc1/C=C/C(=O)/C=C1/CC(c2cc3cc(Cl)ccc3nc2OCCCC)Nc2ccccc2N1` (stereo not given) yielded a growth of 90.4%.
In the case of `O=C1CSC(c2ccccc2Cl)N1c1nnc(Cn2cnnc2)o1` (stereo not given), the growth is reported as 101%.
`CC(=O)Nc1ccc2c(c1)Cc1c(F)cccc1-2` gave a growth of 89%.
In the case of `CC/C=C/[C@@H]1C=C[C@@H]2CCC[C@H]2[C@@H]1CC[C@H](O)[C@H](C)N`, the growth is reported as -56.9% (active).
`COc1ccc(-c2c(N)n[nH]c2-c2ccccc2O)cc1OC` showed a growth of 85%.
`CCCCCCNC(=O)c1cc(NCc2cc(O)ccc2O)ccc1O` was tested, and the growth was -62.3% (active).
`N#C/C(=C\c1ccc(Br)cc1)n1nnc2cc(Cl)c(Cl)cc21` was tested, and the growth was 6.95% (active).
With `CC(C)c1ccc(C(=O)OC(=O)c2ccc(C(C)C)cc2)cc1` the growth was 85.3%.
With `Clc1ccc(/C=N\N=c2\scc(-c3ccc(Cl)cc3)n2/N=C/c2ccc(Cl)cc2)cc1` the growth was 68.7%.
`CCCNCC(=O)Nc1ccc(C(=O)OC(C)(C)CC)cc1` was tested, and the growth was 66.6%.
With `C/C(=N\NC(=O)Cn1c(-c2ccc(S(C)(=O)=O)cc2)nc2cc(Cl)ccc21)c1ccc(Cl)cc1` the growth was 74.9%.
`CCN(CC)CCNc1ccc(C)c2sc3cc(C)ccc3c(=O)c12` showed a growth of 44.2%.
With `Cc1csc(NC(=O)c2sc3nc(-c4cccs4)ccc3c2N)n1` the growth was 82.3%.
